Screening data: PubChem, National Center for Advancing Translational Sciences (NCATS)
Sampled rows, rich in hits. Any-hit rate of the full collection: about 14%.
Sm TGR block = blocks Schistosoma mansoni thioredoxin glutathione reductase. Q962Y6. purified TGR, DTNB reduction, TNB absorbance 405 nm. Potency, µM (titrated, usually from 114 µM), inactives show top-dose activity change, negative = inhibition, usual class: inhibitors. actives 3% (n = 360,000). AID 485364; note: potency is the fitted concentration of half-maximal effect; nearly all actives have a fitted effect of over 60% in size
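Kinetic colorimetric format: TGR-catalysed, NADPH-driven DTNB reduction monitored via TNB absorbance. Enzyme dispensed at 20 nM; compound exposure 15 min at room temperature before reaction start.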
Pf growth 96h = P. falciparum growth inhibition at 96 hours; P. falciparum luciferase reporter growth, 96 h; Potency, µM (series often up to 28.7 µM), for the others: at the top dose activity change, negative = inhibition, usual class: inhibitors; actives 6.9% (n = 320,000); AID 504834; note: potency is the fitted concentration of half-maximal effect
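Readout is luminescence from an integrated firefly luciferase in P. falciparum. Red cells, 2% hematocrit and 0.05% parasitemia final, were cultured with compound through two parasite generations (96 hours) at 37 C, 5% CO2.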
FBPA Giardia inh = inhibitors of Giardia lamblia fructose-1,6-bisphosphate aldolase. A8B2U2. purified Giardia FBPA. Potency, µM (top dose mostly 59.6 µM), for the others: at the highest dose activity, negative = inhibition, most hits filed as inhibitors. actives 0.71% (n = 290,000). AID 2451; note: potency is the fitted concentration of half-maximal effect; nearly all actives have a fitted effect of over 55% in size
Target sequence (A8B2U2 whole entry, looked up): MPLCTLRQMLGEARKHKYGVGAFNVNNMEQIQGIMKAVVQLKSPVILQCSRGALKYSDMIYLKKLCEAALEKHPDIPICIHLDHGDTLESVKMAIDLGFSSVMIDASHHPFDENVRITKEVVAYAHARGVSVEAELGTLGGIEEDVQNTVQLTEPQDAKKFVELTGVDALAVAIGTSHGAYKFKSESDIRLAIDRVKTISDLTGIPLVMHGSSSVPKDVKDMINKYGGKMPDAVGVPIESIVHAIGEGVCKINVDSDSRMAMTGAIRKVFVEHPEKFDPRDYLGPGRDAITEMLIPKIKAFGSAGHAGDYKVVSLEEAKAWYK
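40 nM FBPA preincubated 10 min at RT with compound (up to 57.5 uM final), then substrate plus GAPDH/TPI/NAD/arsenate coupling and diaphorase/resazurin added. Fluorescence read after 20 min at RT, 525/598 nm.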
HCMV antiviral = blocks human cytomegalovirus replication; HFF cells, HCMV-luciferase reporter, 72 h; active compounds read low; activity change, negative = inhibition, % at 57.5 µM; actives 4.5% (n = 410,000); AID 1259415; in the data active = activity change below about -60%; inconclusive = no clear call, values can overlap the other calls; inactive = above about -39%
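Two-dose cell screen: HFF monolayers treated with compounds and infected with luciferase-expressing HCMV at 1 PFU/cell, 72 h at 37C, then lysed for luciferase measurement.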
Pf growth 48h = P. falciparum growth inhibition at 48 hours (one generation); actives 5.9% (n = 310,000); P. falciparum luciferase growth in erythrocytes, 48 h; Potency, µM (titrated, usually from 28.7 µM), for inactives: top-dose activity change, negative = inhibition, most hits filed as inhibitors; AID 504832; note: potency is the fitted concentration of half-maximal effect
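Here the parasites carry a stable luciferase gene and grow inside erythrocytes in Albumax-based RPMI medium with compound for one erythrocytic cycle. Activity is scored as loss of luminescent signal.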
Active calls of the source: *; ? = inconclusive; nt = no result shown; [ ] = another dose, or the depositor's remark. Unless noted, calls come from the whole dose curve; as a rule, active = well fitted curve in the direction sought with a large enough effect; inconclusive = small, poorly fitted or top-dose-only effect, or another doubt; inactive = no such curve, though single readings can be large; an effect the other way counts as inactive or inconclusive. % is set by controls: 0 for no effect and ±100 for the full control effect.

SMILES	Sm TGR block	Pf growth 96h	FBPA Giardia inh	HCMV antiviral	Pf growth 48h
CCC1(CC)Cc2ccccc2C(C2=C(O)CC(C)(C)CC2=O)=N1	3%	?	1%	-11	-22%
O=C(NCCc1nc2ccccc2[nH]1)c1cc([N+](=O)[O-])cc([N+](=O)[O-])c1	-11%	?	1%	-34	4.7µM*
Cn1c(-c2ccccc2)c(O)c(=O)c2ccccc21	nt	nt	-4%[12.9 µM]	nt	nt
O=C(COc1ccc2ccccc2c1)N1c2ccccc2Sc2ccccc21	7%	13µM*	-5%	16	?
COC(=O)[C@@]1(Sc2ccc(C)cc2)CC(=O)N(C(=O)c2ccccc2)[C@@H]1c1ccccc1	nt	nt	nt	4	nt
NS(=O)(=O)c1ccc(NC(=S)Nc2ccc(S(=O)(=O)N3CCCC3)cc2)cc1	25µM*	19%	-13%	-32	11%
CC(=O)Nc1nc(C)c(-c2csc(Nc3cccc(C(C)=O)c3)n2)s1	-12%	7%	-29%	-32	nt
Cc1nc(NS(=O)(=O)c2ccccc2)sc1NC(=O)Nc1ccc(Cl)cc1	5.6µM*	0%	-15%	-32	?
Cc1ccccc1N1CC(c2nc3ccccc3n2Cc2ccc(Br)cc2)CC1=O (centres undefined)	0%	nt	nt	-78*	nt
O=c1[nH]c(C2CCCN(S(=O)(=O)c3ccccc3)C2)nc2c1nnn2Cc1ccccc1F (centres undefined)	0%	10%	4%	?	10µM*
CNC(=S)NCCCCc1cnc[nH]1	nt	nt	11µM*	nt	nt
CS(=O)(=O)N1CCC(Oc2ccccc2C(=O)NCCCc2cccnc2)CC1	-13%	9.3µM*	1%	1	-11%
CCN1CCN(CCc2nc3cc(NC(=O)COc4ccccc4)ccc3n2C)CC1	-16%	?	nt	-21	?
CCN(CC)C(=O)C1=C(C)N(CCC2=CCCCC2)C(=O)C(CC(=O)NC(c2ccccc2)c2ccccc2)C1 (centres undefined)	nt	nt	nt	6	nt
CCCCn1nc(C(=O)NCc2ccccc2CN2CCCC2)c2ccccc2c1=O	-18%	7.4µM*	nt	-18	9.3µM*
COC(=O)C(c1ccccc1Cl)N1CCc2sccc2C1 (centres undefined)	nt	11µM*	?	nt	?
CC(=O)c1c(C)c(C)c2n1CCn1c(C)ccc1-2	13µM*	?	?	-30	?
Cc1nn(C)c2ncc(C(=O)c3ccccc3O)cc12	4%	-8%	7%	-30	-3%
CC(C)C(NC(=O)c1ccc(S(=O)(=O)N2CCOCC2)cc1)c1nc2ccccc2[nH]1 (centres undefined)	17%	13µM*	-1%	40	-20%
CC(C)N1CCN(c2ccc(C(=O)c3c(-c4ccc(O)cc4)sc4cc(O)ccc34)cc2)CC1	nt	nt	5%	nt	nt
CCc1ccc(C(C)NC(=S)NCc2ccc(F)cc2)cc1 (centres undefined)	3%	15µM*	9%	29	13µM*
O=C(c1noc2c1CCCCC2)N1CCN(c2cccc(C(F)(F)F)c2)CC1	0%	nt	nt	-78*	nt
CCOc1ccc(C(c2nnnn2C(C)(C)C)N2CCN(C(=O)c3ccco3)CC2)cc1 (centres undefined)	-13%	-20%	nt	-19	?
CCOC(=O)CN1C(=O)N[C@@H](CCc2ccccc2)C(C(C)=O)=C1C	nt	nt	5%[12.9 µM]	16	nt
Cc1nc(NC(=O)c2ccccc2)sc1C	0%	-37%	-11%	38	322%
SMILES	Sm TGR block	Pf growth 96h	FBPA Giardia inh	HCMV antiviral	Pf growth 48h
O=C(CCl)N1c2ccccc2SCC1c1ccccc1 (centres undefined)	2.8µM*	?	-4%	-98*	?
O=C(c1ccc2nc(-c3ccco3)c(-c3ccco3)nc2c1)N1CCN(c2ncccn2)CC1	10µM*	1%	nt	56	-2%
[O-]/C(=C(\C(=S)Nc1cccc2ccccc12)[n+]1ccccc1)c1ccc(Cl)s1	-17%	?	?	32	?
C/C(=N\N1CCCCCC1)c1c(O)n(-c2ccc(Cl)cc2)c(=O)[nH]c1=O	-2%	3%	11%	-12	?
CCc1nc2ccc(C(=O)NCc3ccccc3OC)cn2c1N(CC)CCOC	nt	nt	nt	-10	nt
CC(C)NC(=O)C1CCC(Cn2c(=O)c3sccc3n(CC(=O)N3CCCC3)c2=O)CC1 (centres undefined)	0%	nt	nt	-89*	nt
C=CCN(CC=C)c1nc2ccccc2nc1C(C#N)C(=O)OC(C)C (centres undefined)	28µM*	?	-21%	-16	10µM*
CCOC(=O)c1c(NC(=O)c2nn(CC)cc2Br)c(C#N)nn1-c1ccccc1	3%	-25%	-2%	-21	13µM*
O=S1(=O)N[C@@H](Cc2ccccc2)COc2cccc(N3CCCC3)c21	nt	nt	nt	3	nt
CCOC(=O)CNC(=O)N1CCCC(C(=O)c2cccc(Cl)c2)C1 (centres undefined)	7%[57.1 µM]	-23%	6%	19	37%
CN1CCN(c2cc(-c3ccc(N(C)C)cc3)ncn2)CC1	nt	nt	-8%	nt	nt
CCOC(=O)C1=C(C)N=C2SC(CC)C(=O)N2C1c1cccc(F)c1 (centres undefined)	-1%	10µM*	13%	-18	-5%
Cc1ccc(S(=O)(=O)N2CCC(=O)N(CCOCc3cccc(Cl)c3)CC2)cc1	-17%	?	1%	-64*	-1%
c1ccc(C[C@H]2CN=C(Nc3ccccc3)N2CCC2CCCC2)cc1	-6%	?	nt	-13	?
Cc1cccc(NC(=O)Cn2c(=O)n3nc(CCn4nc(C)cc4C)nc3c3ccccc32)c1	-1%	59%	5%	-32	?
CCN1CCCC1CNc1ncnc2c1[nH]c1ccc(Cl)cc12 (centres undefined)	7%	1.5µM*	3%	18	0.66µM*
Cc1ccc(N/C=C/c2onc(C)c2[N+](=O)[O-])cc1	4%	95%	1%	0	103%
C(=C1c2ccccc2-c2ccccc21)c1ccccn1	nt	nt	nt	0	nt
O=C(CSc1nc(Cc2ccccc2)nc2ccccc12)c1ccc2c(c1)OCCO2	-9%	?	-3%	?	9.3µM*
C=CCNc1ncnc2c1[nH]c1ccc(C)cc12	-10%	?	-11%	-68*	?
O=C(CSc1nccn1Cc1ccc(Cl)cc1)NC1CCCC1	-2%	nt	nt	-63*	nt
O=C(NC1CC2CCCC(C1)N2Cc1ccc(F)cc1)c1ccc(F)cc1 (centres undefined)	0%	-21%	-10%	-17	?
CC(C)(C)NCC(O)(c1ccc(Cl)cc1)c1ccc(Cl)cc1	-1%	?	8%	nt	?
